Reference: PubChem BioAssay AID1508600 (Functional Genomics Laboratory (NCATS/FGL), 2020)
The campaign covered roughly 53,000 sequences. About 3,700 (7%) were called active.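 How the source made its calls: active means gene knockdowns whose robust z-score for IL-1 alpha signal is at least 2 or at most -2, so actives lie on both sides; inactive means the rest.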 This excerpt belongs to a sample that is enriched for actives.

Test: Components of the Cytosolic LPS Sensing Pathway: Gene Identification via Genome-wide siRNA Screen;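 further: robust z of the log signal after scaling to non-targeting control siRNA wells of the plate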
Details: RAW264.7 macrophages, IL-1a HTRF, actives lie on both sides, screened at 100 nM (by protocol), cells primed 5 h with Pam3CSK4 first
Outline: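 RAW264.7 mouse macrophages reverse-transfected with single siRNAs (100 nM final) for 48h, primed with Pam3CSK4 for 5 hours, then transfected with LipidA for 24 hour. Supernatant IL-1a read by HTRF; values normalized to negative-control median, log-transformed robust z-scores.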

z-score, inactive:
GGAUGAUUGAGAUAGCGAATT against Polr1e 0.608
GGCUGUGGAAUGACACCAATT against Sars2 -1.01
CGUGGUUGUACAUAUUUGUTT against Trip10 0.39
CCAUCUAUCAACUUCUACATT against Sat1 -0.34
CCGAAAGAUCAGCACAUCCTT against Olfr24 -0.184
GGAUGAUCGGCACUAUAACTT against Otulin 1.81
CCCUCUCUGGGACUACAUATT against Zfp395 0.00687
GGAUGUAACUAGUAACUUUTT against Kcnn3 0.108
GGCUAACCGAAGCCAUCCUTT against Tceal9 0.969
GGCCGCCCUAAAAAGAAGCTT against Olfr95 1.29
GGUGUCGAGAAGCCUCAAATT against Arhgap24 -0.617
CCAUAGUUGAUGGAAGAUATT against Shld2 -0.847
GGUGGACAAGCAAGUCUAGTT against Ube2o 1.97
GGCUUUGUCUACACUUUCATT against Olfr1308 -1.02
GGCAGAUCUAUUUAUGGUATT against Ccer1 0.229
GGUUGGACAACAUAAUAAGTT against Riox2 1.17
GGCCGAAGAAUUCAUCUUUTT against Pomgnt2 -0.339
GCUGGACCCACACAAAAAGTT against Rhbdl3 -0.0513
GCGACCAGGACCGCGUCAATT against Sox3 -1.07
GCCAAAGUAGCAUUAGUGATT against Dip2b -1.39
GGCAGUGGAGUGUAUGGAUTT against Popdc2 -0.531
GCAUCUGUGCCGAUUAAAATT against Asb15 1.32
GCGGAAACUCUCGAAAGUGTT against Dhx34 -1.52
GGUGCUUUAUUAGGUAUUCTT against Atp6v1g3 -1.26
GGAAGAACUUGUCUCUUUUTT against Tmtc2 0.501
GGAUAUCAUCGUGUUUAUUTT against Vps45 0.612
GUGCAGAUAUCUUUAGCAATT against Olfr159 -0.958
GGAUCCUUUGGUUAUAAGATT against Nav1 -1.28
GGAGCUGUAUCGCACGAAATT against Ehd2 -0.689
GCUAAAGAUGAGCGUACAUTT against Myh10 1.44
GGUACAUUUUAUACUGGAGTT against Zfp277 0.163
CCUUCCACAAAUACUCAGGTT against S100a4 0.562
GGGCAGAAACAAAAGGUUATT against Tmlhe 0.917
GCUAACAGCAUCCUUUUUGTT against Vmn1r50 -0.843
GGAAAAGGCCAUGAAUAUATT against Mmel1 0.176
GGAAAUAAAUGGCAGCAUGTT against H2-T3 1.47
GGAACAAAACAAAUAGCUATT against Vstm2a 1.79
GCAUAAGCUACUGCUGACATT against Pcdha6 -0.782
GGAGCUAGCCAACUUCGAUTT against Lsr -0.182
CGGAAUCUGACUGGUAUCGTT against Banp -1.21
GGACCUAUGCAGCACUAAATT against Ppp1r11 1.73
CCAUGUUUUUAUAGCUCUUTT against Sidt2 1.49
GGAGCCUUUAAUCUCAUUATT against Wbp1 -0.463
GGUAUUGACAGGGAUCUGATT against Limk1 1.19
GGACAAUCUGAUUCAAGUATT against Ms4a2 0.104
GGAGUUUACAGAAAUUAUCTT against Pecam1 0.214
GGAUUCUCCUUUACCUUUGTT against B930095G15Rik 0.0151
GGAGUCCUGAAGAAUAAAGTT against Tff3 -0.0657
GGAGGAGUAUGUUAAGGCCTT against Myh6 0.193
GGCUGUGAAUCUGAAGAGCTT against Chrna6 0.241
GGGAAACUCUCAGAUGAAGTT against Sh2d7 -1.9

z-score, active:
GGCAGAAAUUUGGAUACCATT against Plekha4 2.1
GGUCCUUUGAUGCUGACUGTT against Sfrp4 -2.07
GGUACCAUCCGGAAUACAATT against Zdhhc19 3.95
GGUGCAAGAUCAAGAACUGTT against C1ra 2.78
GGCAGAAGCAGAUAUUAGATT against Rbmxl1 2.23
GGAAGGAGAAGAAAACAUATT against Gtf3c6 -2.13
GGUUCACAGUAACCAUUGGTT against Zc3h18 -2.45
GGAAUGUGUCUUCUCAAGUTT against A530021J07Rik 2.35
GGAAGAGGAUAGGCAGGAATT against Gfer 2.03
GGUGGUGUUAAAAUAUACUTT against Gnl3 3.07
GGAUAUGAACAAUAGCAUATT against Kcna1 2.2
GCCGUACCAUGUAAUGCCATT against Naa60 -2.05
GGCUGUAAAACUCUGGUUUTT against Vmn1r195 2.82
GCUCCGUGUUGACUCAAAATT against Foxg1 2.46
GGUGGAGGAUUUUUCAGAUTT against Hs6st2 2.42
GCUACACCGUAACAUGCUATT against Zer1 2.19
GCACCAUGAAUGGAGAUGATT against Prl2c5 -2.56
